Our source for the composite z-score values is PubChem BioAssay.

The test in a line: anti-His antibody binders, primary screen, artefact control for SMM control protein annotation, biochemical, small-molecule microarray, 635 nm fluorescence (AID 1128).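 Note: score merges feature fluorescence with signal-to-noise for each printed compound spot.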 The note with it: anti-His Alexa647 antibody binding, higher = more signal.
As for `COc1ccc([Si](C)(C)[C@@H]2[C@@H](CCO)O[C@]3(C(=O)N(Cc4cccc(N5CCOC5=O)c4)c4ccccc43)[C@H]2C)cc1`, the composite z-score came out at 0.0657. The compound `COCCOC(=O)N1C(=O)[C@@]2(c3ccccc31)[C@H](C(N)=O)[C@H]1C(=O)O[C@H](c3ccccc3)[C@H](c3ccccc3)N1[C@@H]2c1ccc(O)cc1` registered a composite z-score of 0.142. Regarding `O=C1C[C@@](C(=O)NCc2ccccc2)(c2ccc([N+](=O)[O-])cc2)[C@@H](c2ccc(CO)cc2)N1CC12CC3CC(CC(C3)C1)C2`, the composite z-score was found to be 0.729. Consider `COCC(=C=CC[C@H](O)c1cccc(OCCO)c1)CCO`, for which the composite z-score is -0.115.

Regarding `COCCCNC(=O)[C@@]1(Cc2ccccc2CN=[N+]=[N-])N=C(c2ccc(OCCCO)cc2)O[C@H]1c1ccccc1CN=[N+]=[N-]`, the composite z-score was 2.03.

For the compound `COC(=O)[C@]1(Cc2ccccc2)N=C(c2ccc(OCCCO)cc2)O[C@@H]1c1ccccc1N=[N+]=[N-]`, the composite z-score was 1.15. The value for `COC(=O)[C@@]1(Cc2ccc(F)cc2)[C@H]2c3cc(C(=O)N(C)C)n(Cc4ccc(C)o4)c3C[C@H]2CN1C(=O)c1ccccc1` was 1.17. As for `CC(C)=CCCC(C)=CC(O)C1C=CC2C(=O)N(c3ccccc3)C(=O)C2N1Nc1ccc(C(C)C)cc1` (stereo not given), the figure is 0.491; as for `COc1ccccc1CN1C(=O)c2ccccc2[C@@H](C(=O)NCc2ccccc2)[C@@H]1c1ccc(CO)cc1`, 1.99. As for `CC#CC(=O)Oc1ccc(Br)cc1C=CC(=O)OCC`, the figure is -0.179. `O=C(NC1CC1)[C@@H]1c2ccccc2C(=O)N(C2Cc3ccccc3C2)[C@H]1c1ccc(CO)cc1` gave a composite z-score of 2.65. The value for `COCCCNC(=O)[C@@H]1c2ccccc2C(=O)N(Cc2ccccc2OC)[C@H]1c1ccc(CO)cc1` was 2.1; that for `O=C(O)[C@H](Cc1ccccc1)n1cc(-c2ccccc2)nn1` was 0.347; that for `C=CC[C@]1(C(=O)NCc2ccccc2)N=C(c2ccc(OCCCO)cc2)O[C@H]1c1ccccc1CN=[N+]=[N-]` was 1.25. `CN1C(=O)C2C=CC(C(O)c3ccc(F)cc3)N(N(c3ccccc3)c3ccccc3)C2C1=O` (stereo not given) yielded a composite z-score of 0.202. As to `C=CCC(OC(C)=O)[C@@H]1[C@@H](N(Cc2ccc(-c3cccc(C(F)(F)F)c3)o2)C(=O)Cc2ccc(OC)cc2)c2cc(OCCCO)ccc2N1C(=O)c1ccc2ccccc2c1` (stereo not given in full), the composite z-score was -0.448. In turn, `CN(C)CCCCCCNC(=O)[C@@H]1C[C@@H]2C(=O)N[C@@H](CCCC[N+](C)(C)C)C(=O)N2[C@@H]1c1ccc(O)cc1` came in with a composite z-score of 0.486. Take `CC(C)CNC(=O)[C@@]1(Cc2ccccc2I)c2ccccc2C(=O)N(Cc2ccccc2C(F)(F)F)[C@H]1c1ccc(CO)cc1`: the composite z-score was 0.657. As for `C=CC[C@]1(C(N)=O)N=C(c2ccc(OCCCO)cc2)O[C@H]1c1ccccc1`, the figure is 1.3; as for `COCCCNC(=O)[C@@]1(Sc2ccc(C)cc2)CC(=O)N(Cc2ccccc2Cl)[C@@H]1c1ccc(CO)cc1`, 0.225. As for `CCCC=C(CCC)[C@@H](NC(=O)OCC(C)C)c1ccccc1`, the figure is 0.665; as for `OCC1C=C(/C=C/c2ccccc2)CN1Cc1ccccc1Br` (stereo not given), 1.5. As for `CN1C(=O)C2C=CC(C(O)C=Cc3ccc([N+](=O)[O-])cc3)N(Nc3ccccc3)C2C1=O` (stereo not given), the figure is 1.26; as for `COC(=O)[C@@]1(Cc2ccccc2)[C@H]2c3cc(C(=O)N4CCCC4)n(Cc4ccc(O)c(OC)c4)c3C[C@H]2CN1C(=O)c1ccccc1`, 0.882. `CN(C)CCCCCCNC(=O)[C@@H]1C[C@@H]2C(=O)N3CCC[C@H]3C(=O)N2[C@@H]1c1ccc(O)cc1`: the composite z-score amounted to 3.06.

Turning to `C[N+](C)(C)CCCC[C@@H]1NC(=O)[C@H]2C[C@@H](C(=O)NCCCCCCNC(=O)CS)[C@@H](c3ccc(O)cc3)N2C1=O`, the composite z-score is 1.44. `COC(=O)C(CC#Cc1ccc2c(c1)[C@]1(C(=O)N2)[C@H](c2ccccc2OCCO)N2[C@H](c3ccccc3)[C@H](c3ccccc3)OC(=O)[C@H]2[C@@H]1C(=O)O)C(=O)OC`: the composite z-score is 1.94. As for `NCCCCCNC(=O)[C@H]1C[C@H]2C(=O)N3CCC[C@H]3C(=O)N2[C@H]1c1ccc(O)cc1`, the figure is 0.695; as for `C=CCC(OC(C)=O)[C@@H]1[C@@H](N(Cc2ccc(-c3ccccc3)cc2)C(=O)Cc2ccc(F)cc2)c2cc(OCCCO)ccc2N1C(=O)c1ccc2ccccc2c1` (stereo not given in full), -0.264; as for `CCOc1ccc(N2C(=O)CSC2c2cccc([N+](=O)[O-])c2)cc1` (stereo not given), 0.798.

`C=C(CCCC)/C(=C/C[C@H](OC(C)=O)c1ccccc1OCCO)c1cnc2ccccc2c1` returned a composite z-score of 0.528.

`C=CC[C@]1(C(N)=O)COC(c2ccc(OCCCO)cc2)=N1`: the composite z-score was determined as 1.07. As for `COCCOC(=O)N1C(=O)[C@@]2(c3cc(C#CC4=CCCCC4)ccc31)[C@H](C(N)=O)[C@H]1C(=O)O[C@H](c3ccccc3)[C@H](c3ccccc3)N1[C@@H]2c1ccc(O)cc1`, the figure is 0.753; as for `O=C1O[C@@H](c2ccccc2)[C@@H](c2ccccc2)N2[C@@H](c3ccc(OCCO)cc3)[C@]3(C(=O)Nc4ccc(C#CC5=CCCCC5)cc43)[C@@H](C(=O)N3CCCCCCC3)[C@H]12`, 1.41; as for `COc1ccc([Si](C)(C)[C@@H]2[C@@H](CCn3cc([C@H](O)c4ccccc4)nn3)O[C@]3(C(=O)N(Cc4cccc(N5CCC5=O)c4)c4ccccc43)[C@H]2C)cc1`, 0.963.
